# The sample as a whole holds a higher share of hits than the screen did.
# Dicer processing – inhibitors of Dicer pre-microRNA processing, primary screen, biochemical, cat-ELCCA, chemiluminescence | Endoribonuclease Dicer (Homo sapiens), Q9UPY3 | cat-ELCCA pre-miR-21 Dicer processing; active compounds read high | z-score at 25 µM | 47,000 compounds, 6% hits | AID 1347074, 2019; in the data active = z-score above about 3, passing the limit was not always enough;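 note: plate controls were vehicle for no effect and no enzyme for full effect; higher signal means more uncleaved substrate so more Dicer inhibition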
# Active calls of the source: *.
SMILES,Dicer processing
Cc1nnc(N2C(=O)C(O)=C(C(=O)c3cccs3)C2c2ccc(F)cc2)s1 (stereo not given),3.8*
COCCOC(=O)C1=C(C)NC2=C(C(=O)CCC2)C1c1ccc(Cl)cc1 (stereo not given),-0.53
O=C(c1cnn2c1NC(c1ccc(Br)cc1)CC2C(F)(F)F)N1CCOCC1 (stereo not given),4.2*
CCS(=O)(=O)n1nc(-c2ccco2)nc1SCc1ccccc1,2.9
O=S(=O)(c1ccc(Cl)cc1)N1CCN(c2cccc(Cl)c2)CC1,3.1*
C(=N\Nc1ncnc2sc(-c3ccccc3)cc12)/c1cccs1,1.1
CC(C)n1c(SCC(=O)Nc2cc(Cl)cc(Cl)c2)nc2cc(C(F)(F)F)ccc21,-0.56
Cc1cccc(N2C(=O)C3C(C4=C(O)c5ccccc5C4=O)=NC(c4ccccn4)C3C2=O)c1 (stereo not given),-0.74
O=C(O)CSc1nc2cc(Cl)ccc2s1,1.8
Fc1ccc(NCc2ccncc2)cc1,3.5*
Cc1ccc(S(=O)(=O)N(C)CCO)cc1-c1nnc2c3ccccc3c(C)nn12,0.62
O=C(Nc1ccccc1)N1c2ccccc2CCc2ccccc21,0.06
Cn1c(=O)c2c(O)c(C=NCc3cccnc3)c(=O)n(C)c2n(C)c1=O,0.3
CCOc1cc(C(F)(F)F)c(C(=O)NCc2ccc(Cl)cc2)cn1,-0.6
COc1ccc(OC)c(NC(=O)CSc2nccn2C)c1,-1.3
CCN1C(=O)C2(/C(=C(/O)c3ccc(OC)cc3)C(=O)C(=O)N2CCOC)c2ccccc21 (stereo not given),0.23
COc1cccc(C2C(C#N)=C3N=C(N)c4ccccc4N3C3=C2C(=O)CC(C)(C)C3)c1 (stereo not given),1.9
Cc1ccc(NC2=NC(c3ccccc3)n3c(nc(C)cc3=O)N2)c(C)c1 (stereo not given),2
Cn1c(=O)c2c(nc3n2CCN(CCc2ccccc2)C3)n(C)c1=O,0.23
CCOC(=O)N1CCN(S(=O)(=O)c2ccc(Cl)cc2)CC1,2.9
Cc1ccc(S/C=C(\C#N)S(=O)(=O)c2ccc(Cl)cc2)cc1,-0.41
CCN(CC)C(=S)Oc1ccc(Br)cc1C(=O)Nc1ccc(F)c(Cl)c1,0.33
Cc1ccc(-c2nc3ccccc3[nH]2)cc1,0.21
CC(C)Oc1ccccc1-c1nc(SCC(=O)c2ccc(Br)cc2)n[nH]1,-1.1
Cc1cc2nc(SCC(=O)C(C)(C)C)[nH]c2cc1C,1.9
SMILES,Dicer processing
Cn1c(=O)c(Nc2ccccc2)c2c3c(cccc31)C(=O)c1ccccc1-2,3.3*
Cc1ccc(C(=O)CC(=O)c2ccc(C)cc2O)cc1,3.6*
COc1ccc(C2CC(=O)C3=C(C2)Nc2ccccc2NC3c2ccc(Cl)cc2)cc1OC (stereo not given),2.4
Cn1c(=O)c2c(nc(N/N=C/c3ccc(O)cc3)n2Cc2c(Cl)cccc2Cl)n(C)c1=O,4.8
CCOC(=O)c1c(C)oc2c(Br)cc(NS(=O)(=O)c3ccc(OCC)cc3)cc12,1.1
Cc1noc(/C=C/c2ccc(OCc3ccsc3C#N)cc2)c1[N+](=O)[O-],-3.1
CCCCNc1nc2c(c(=O)[nH]c(=O)n2C)n1CC(C)C,9.2
CCCC(=O)c1ccc(NC(C)=O)cc1O,0.35
CC(C)CC(NC(=O)OC(C)(C)C)C(=O)NCc1ccccc1 (stereo not given),0.85
COc1ccccc1C1C2=C(Nc3c1c(=O)[nH]c(=O)n3C)c1ccccc1C2=O (stereo not given),-0.58
O=C(CN1C(=O)c2ccccc2C1=O)c1cccc(C(F)(F)F)c1,-0.87
O=C(NCc1cccnc1)c1nn2c(C(F)(F)F)cc(-c3ccccc3)nc2c1Cl,-0.44
FC(F)(F)c1cccc(Oc2ccc3nnc(-c4ccccc4)n3n2)c1,0.28
CCOC(=O)C1=C(C)Nc2nc3ccccc3n2C1c1ccc(O)cc1 (stereo not given),-0.38
CSC(=Nc1ccc(Cl)cc1)N(C)C,0.1
COc1ccc(OCc2nc(-c3ccccc3Cl)no2)cc1,0.3
C=CCn1c(SCC(C)=O)nnc1-c1ccc2ncccc2c1,-1.5
COC(=O)c1ccccc1N1C(=O)C2C3c4ccccc4C(c4ccccc43)C2C1=O (stereo not given),4.2*
CCc1nc(SCC(=O)O)n[nH]1,-0.16
O=C(O)Cn1c2ccccc2c2nc3ccccc3nc21,-1.6
Cn1c(-c2ccc(Br)cc2)cnc1NCc1cccc(F)c1,2.5
CC1=C(C(=O)OC2CCCCC2)C(c2cccc(C)c2)C2=C(CCCC2=O)N1 (stereo not given),1.2
Cc1cc(Cl)ccc1Nc1nnc(-c2ccccc2Cl)s1,-1.5
COc1ccc(C2NC(=O)N(C)C(C)=C2C(=O)Nc2ccccc2)cc1 (stereo not given),3.6
Cc1ccc(C(=O)/C=C/S/C=C/C(=O)c2ccc(C)cc2)cc1,-1.9
SMILES,Dicer processing
Cc1onc(-c2ccccc2Cl)c1C(=O)N=S(C)(C)=O,-2.1
Cc1nnc(SCC(=O)Nc2ccc(C(F)(F)F)cc2)n1-c1ccc(OCc2ccccc2)cc1,-0.3
N#C/C(=C\N1CCc2ccccc2C1)C(=O)c1cccs1,0.66
O=C1c2ccccc2C(=O)N1CN(Cc1ccc2c(c1)OCO2)CN1C(=O)c2ccccc2C1=O,-1.2
COc1ccc(-c2nnc(SCc3cccc4ccccc34)o2)c(OC)c1,227*
Cn1cc(Cl)c(/C=C(\C#N)S(=O)(=O)C(C)(C)C)n1,4.2*
CC(C)(C)S(=O)(=O)C/C(N)=N/OS(=O)(=O)c1ccc(F)cc1F,0.04
COc1ccc(S(=O)(=O)NCCCC(=O)O)cc1,3.1*
c1ccc(CCc2nnc3c4c5c(sc4ncn23)CCCC5)cc1,0.1
CC[C@H](C)[C@H](NC(=O)OCC1c2ccccc2-c2ccccc21)C(=O)O,0.52
O=C(Nc1sccc1-n1cccc1)NC1Cc2ccccc2C1,-1.1
O=C(NC(=S)Nc1c(Cl)cc(Cl)cc1Cl)c1ccccc1,-1.2
COc1ccc(-c2[nH]ncc2/C=N/Nc2cnc3ccccc3n2)cc1,-0.67
O=C1c2oc3ccccc3c(=O)c2C(c2ccc(O)cc2)N1c1nncs1 (stereo not given),-1.4
NS(=O)(=O)c1ccc(CCNS(=O)(=O)c2ccc(Cl)cc2)cc1,3.4*
CC(C)(CC(=O)O)CC(=O)N1CCN(c2ccccn2)CC1,4.1*
COCCOC(=O)C1=C(C)NC2=C(C(=O)CC(c3ccccc3)C2)C1c1cccc(OC)c1OC (stereo not given),7.2*
CC1=NN(c2ccc(Cl)cc2)C(=O)C1CCOC(=O)c1nn(-c2ccccc2)nc1C (stereo not given),-1.6
Cc1[nH]c2ccc(Cl)cc2c(=O)c1CN1CCN(C)CC1,1
N#Cc1c(-c2ccco2)nc(SCC(=O)Nc2ccccc2Cl)[nH]c1=O,2.2
Cc1cc(C)c2ccc(C3C(=O)c4ccccc4C3=O)nc2c1,-0.59
CCC1C(O)CC(c2ccccc2)NC1c1ccccc1 (stereo not given),-0.05
CCOC(=O)c1c(SC)nc2ccc(Cl)cc2c1N1CCN(C)CC1,0.85
O=c1c2ccccc2c2ccccc2c(=O)n1Cc1ccccn1,2.4
COC(=O)CSc1ccc([N+](=O)[O-])c(SCC(=O)OC)n1,-0.81
SMILES,Dicer processing
O=C1CC(Nc2ccc(Oc3ccccc3)cc2)C(=O)N1c1ccc(Cl)cc1 (stereo not given),0.04
CC(C)(C)C1CCc2c(sc(NC(=O)CCC(=O)O)c2C(=O)Nc2ccccc2Cl)C1 (stereo not given),-0.75
Cn1c2c(c(=O)n(C)c1=O)CN(C1CC1)CN2,-1.8
Cc1nccc(-c2cccc(NS(=O)(=O)c3cc(C(F)(F)F)cc(C(F)(F)F)c3)c2)n1,-0.98
CC(C)NC(=O)c1cnn2c1NC(c1ccc(Br)cc1)CC2C(F)(F)F (stereo not given),5.8*
Cc1ccc(N(CC(O)CN(C)C)S(=O)(=O)c2ccc(C)cc2)cc1 (stereo not given),-0.35
